# Inconclusive results are not listed. Unmarked numbers belong to inactive results. The call rests on the fitted dose curve; in most records, active means well fitted inhibition curve with a large enough effect; inconclusive means small, poorly fitted or top-dose-only effect; inactive means no such curve, though single readings can be large or run the other way.
# Biological target: Protein phosphatase 1D (Homo sapiens) (UniProt O15297)
# Test: RapidFire Mass Spectrometry qHTS Assay for Modulators of WT P53-Induced Phosphatase 1 (WIP1) (AID 1347424);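 further: plate controls were DMSO wells for no effect and GSK830371 inhibitor control at 10 µM for full effect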
# Settings: WIP1 dephosphorylation of phosphopeptide, RapidFire MS; series mostly up to 63 µM; activity change, negative = inhibition: at the top concentration
# Outline: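 RapidFire mass spectrometry measured dephosphorylated peptide after 5 min room-temperature reaction of 2 uM VEPPL-pS-QETFS with 10 nM WIP1 (50 mM Tris-HCl pH 7.5, 30 mM MgCl2, 0.1 mM EGTA, BSA), following 1 hr compound preincubation; 1 uM isotope-labelled product standard.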
# Protein phosphatase 1D (Homo sapiens), sequence (O15297 whole entry, looked up): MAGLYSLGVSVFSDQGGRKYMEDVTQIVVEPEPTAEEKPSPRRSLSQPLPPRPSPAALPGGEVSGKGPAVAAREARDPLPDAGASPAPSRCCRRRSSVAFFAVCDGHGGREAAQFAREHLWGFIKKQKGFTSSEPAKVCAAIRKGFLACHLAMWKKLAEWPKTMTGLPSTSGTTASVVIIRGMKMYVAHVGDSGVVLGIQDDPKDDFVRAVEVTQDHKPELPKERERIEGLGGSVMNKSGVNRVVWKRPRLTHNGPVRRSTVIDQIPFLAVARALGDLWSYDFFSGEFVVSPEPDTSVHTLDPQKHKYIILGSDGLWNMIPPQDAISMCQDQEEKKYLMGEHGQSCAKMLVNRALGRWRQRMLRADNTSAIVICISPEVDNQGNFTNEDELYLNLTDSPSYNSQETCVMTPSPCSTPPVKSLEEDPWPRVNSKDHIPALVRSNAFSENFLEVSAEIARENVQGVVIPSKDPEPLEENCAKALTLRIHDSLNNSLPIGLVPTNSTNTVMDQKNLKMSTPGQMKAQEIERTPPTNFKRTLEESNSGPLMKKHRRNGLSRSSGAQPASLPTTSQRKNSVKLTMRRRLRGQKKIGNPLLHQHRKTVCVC
row,SMILES,"activity change, negative = inhibition"
1,CC(C)(C#N)c1cc(Cn2cncn2)cc(C(C)(C)C#N)c1,-6.3%
2,C[C@@H]1CN(c2c(F)c(N)c3c(=O)c(C(=O)O)cn(C4CC4)c3c2F)C[C@H](C)N1,-7.58% [at 26.6 µM]
3,O=S(=O)(O)CCS,-10.4%
4,Oc1c(Cl)cc(Cl)c2cccnc12,-7.56%
5,CN(Cc1cc(Br)cc(Br)c1N)C1CCCCC1,7.04%
6,Cc1oc(=O)oc1CN1CCN(c2cc3c(cc2F)c(=O)c(C(=O)O)c2n3C(C)S2)CC1 (stereo not given),-0.523%
7,CN(C)c1ccc(C(=C2C=CC(=[N+](C)C)C=C2)c2ccc(N(C)C)cc2)cc1,46.9%
8,CCC(=O)O[C@]1(C(=O)CCl)[C@@H](C)C[C@H]2[C@@H]3CCC4=CC(=O)C=C[C@]4(C)[C@@]3(F)[C@@H](O)C[C@@]21C,-12.2%
9,Cc1nnc(NS(=O)(=O)c2ccc(N)cc2)s1,-2.49%
10,C[C@@H](CN1CC(=O)NC(=O)C1)N1CC(=O)NC(=O)C1,-10.1%
11,Nc1[nH]c(=O)ncc1F,-6.02%
12,OC(Cn1cncn1)(Cn1cncn1)c1ccc(F)cc1F,-7.24%
13,COc1ccc(C(=O)CC(=O)c2ccc(C(C)(C)C)cc2)cc1,4.94%
14,CC(C)OC(=O)C(C(=O)OC(C)C)=C1SC=CS1,25.9%
15,CCC(C)(C)c1ccc(CC(C)CN2C[C@@H](C)O[C@@H](C)C2)cc1 (stereo not given in full),45.4%
16,CC(=O)[C@H]1CC[C@H]2[C@@H]3CC=C4C[C@@H](O)CC[C@]4(C)[C@H]3CC[C@]12C,9.57%
17,CCCCOc1ccc(CC(=O)NO)cc1,10.2%
18,CN(CCOc1ccc(CC2SC(=O)NC2=O)cc1)c1ccccn1 (stereo not given),-2.4%

row,SMILES,"activity change, negative = inhibition"
1,S=P(N1CC1)(N1CC1)N1CC1,0.458% [at 128 µM]
2,Cn1nnc2c(C(N)=O)ncn2c1=O,-8.53%
3,CC(C)C1CCC(C(=O)N[C@H](Cc2ccccc2)C(=O)O)CC1 (stereo not given in full),-3.53%
4,CCOC(=O)c1ccc(C#Cc2ccc3c(c2)C(C)(C)CCS3)nc1,26.6%
5,COCCCOc1cc(C[C@@H](C[C@H](N)[C@@H](O)C[C@H](C(=O)NCC(C)(C)C(N)=O)C(C)C)C(C)C)ccc1OC,29.9%
6,NNC(=O)c1ccncc1,-14%
7,CC(C)Cn1cnc2c(N)nc3ccccc3c21,-0.593% [at 26.6 µM]
8,C[C@]12C=CC(=O)C=C1CC[C@@H]1[C@@H]2C(=O)C[C@@]2(C)[C@H]1CC[C@]2(O)C(=O)CO,-1.31%
9,CCN[C@H]1C[C@H](C)S(=O)(=O)c2sc(S(N)(=O)=O)cc21,-6.7%
10,COC(c1ccccc1)(c1ccccc1)[C@H](Oc1nc(C)cc(C)n1)C(=O)O,-7.79%
11,C#CCN[C@@H]1CCc2ccccc21,-2.84%
12,CCCOc1ccc(C(=O)OCCN(CC)CC)cc1N,3.78%
13,NS(=O)(=O)c1cc2c(cc1Cl)NC(C(Cl)Cl)NS2(=O)=O (stereo not given),-2.58%
14,CC(C)C[C@H](NC(=O)[C@H](CCc1ccccc1)NC(=O)CN1CCOCC1)C(=O)N[C@@H](Cc1ccccc1)C(=O)N[C@@H](CC(C)C)C(=O)[C@@]1(C)CO1,66.4%
15,CNNCc1ccc(C(=O)NC(C)C)cc1,0.0721%
16,NCCCC(O)(P(=O)(O)O)P(=O)(O)O,-0.977%
17,O=c1oc2c(O)c(O)cc3c(=O)oc4c(O)c(O)cc1c4c23,-5.66% [at 26.6 µM]
